Laboratory results published in PubChem BioAssay (NCI).
Compounds without any hit were thinned out: in the full panel of roughly 83,000, 20% have a hit.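 Treatment: one concentration, 48 hours, 96-well format. Scoring: percent growth, with anything below 10 considered active.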 Unmarked numbers belong to inactive results. Calls of active or inactive are those of the source.

Key:
Assay in all cases: NCI-60 one-dose screen, 48 h (100 = growth as untreated, 0 = no growth, -100 = all killed)
Settings in all cases: 10 µM unless noted
DU-145 prostate = test system: DU-145 prostate
K-562 leukemia = test system: K-562 leukemia
MALME-3M melanoma = test system: MALME-3M melanoma
MDA-MB-231 breast = test system: MDA-MB-231 breast
RXF 393 renal = test system: RXF 393 renal
SF-268 CNS = test system: SF-268 CNS
SF-295 CNS = test system: SF-295 CNS
SF-539 CNS = test system: SF-539 CNS
UACC-257 melanoma = test system: UACC-257 melanoma
M14 melanoma = test system: M14 melanoma
HCT-15 colon = test system: HCT-15 colon
HT29 colon = test system: HT29 colon
SNB-75 CNS = test system: SNB-75 CNS
SNB-19 CNS = test system: SNB-19 CNS
U251 CNS = test system: U251 CNS
PC-3 prostate = test system: PC-3 prostate
SK-MEL-5 melanoma = test system: SK-MEL-5 melanoma
UACC-62 melanoma = test system: UACC-62 melanoma
LOX IMVI melanoma = test system: LOX IMVI melanoma
SK-MEL-28 melanoma = test system: SK-MEL-28 melanoma

Structure (SMILES) | growth (DU-145 prostate) | growth (K-562 leukemia) | growth (MALME-3M melanoma) | growth (MDA-MB-231 breast) | growth (RXF 393 renal) | growth (SF-268 CNS) | growth (SF-295 CNS) | growth (SF-539 CNS) | growth (UACC-257 melanoma) | growth (M14 melanoma) | growth (HCT-15 colon) | growth (HT29 colon) | growth (SNB-75 CNS) | growth (SNB-19 CNS) | growth (U251 CNS) | growth (PC-3 prostate) | growth (SK-MEL-5 melanoma) | growth (UACC-62 melanoma) | growth (LOX IMVI melanoma) | growth (SK-MEL-28 melanoma)
CCN1C(=O)N(CC)C2C1NN=c1s/c(=C\c3ccc(C(F)(F)F)cc3)c(=O)n12 (stereo not given) | 6.72% (active) | 7.4% (active) | 49.5% | 9% (active) | 24.1% | 53.5% | 14.1% | -21.6% (active) | 48.9% | 6.9% (active) | 9.86% (active) | 1.55% (active) | 15% | 24% | 6.65% (active) | 22.6% | 6.27% (active) | 30.9% | 17.4% | 55.8%
NS(=O)(=O)c1ccc(-c2cc(-c3nnc(SCC(=O)Nc4ccc(C(=O)/C=C/c5ccc(Cl)cc5)cc4)n3-c3ccccc3)c3ccccc3n2)cc1 | 95.7% | 84.4% | 101% | 90.8% | 93% | 74.8% | 101% | 92.3% | 104% | 97.7% | 94.7% | 94.9% | 54% | 86.8% | 81.1% | 79.8% | 92.8% | 71% | 88% | 97%
COc1ccc(C(=O)Cn2c(C(=O)c3ccc(OC)cc3)nc3ccccc32)cc1 | 54.6% | 7.61% (active) | 37.2% | 27.8% | 20.4% | 44.5% | 1.78% (active) | 19.4% | 48.5% | -2.49% (active) | 15.9% | 14.9% | 10.4% | 48.8% | 18.3% | 34.2% | 23.5% | 13.9% | 38.8% | 42.8%
CC1=C2[C@@H](CC1)[C@]1(C)O[C@@](C3CCCCC3)(C[C@H]1OC(=O)CO)[C@H]2OC(=O)/C=C/c1ccccc1 | 89.3% | 63.5% | 79.5% | 86.4% | 39.9% | 31.9% | 86.5% | 102% | 84.5% | 91.6% | 77.9% | 62.7% | 72.6% | 91.4% | 73.9% | 53.2% | 87.3% | 62.5% | 82.6% | 101%
CCOc1cccc(/C=N/NC(=O)c2cccc(Nc3ccnc(C(F)(F)F)c3)c2)c1O | 19.2% | 28.7% | 30.9% | 45% | 47.4% | 26.7% | 30.3% | 14.8% | 37.3% | -6.87% (active) | 28.8% | 53.2% | 36.4% | 35.1% | 37% | 59.1% | 34.7% | 0.213% (active) | 11.8% | 34.6%
CC(=C(c1ccc(OCCN2CCCCC2)cc1)c1ccc(OCCN2CCCCC2)cc1)c1ccc(Cl)cc1 | -92.8% (active) | -65.7% (active) | -84.3% (active) | -85.1% (active) | -78.8% (active) | -77.2% (active) | -92.1% (active) | -94.9% (active) | -82.1% (active) | -81.9% (active) | -88.3% (active) | -86.3% (active) | -97.3% (active) | -91.2% (active) | -90.7% (active) | -82.4% (active) | -96.9% (active) | -76.9% (active) | -94.5% (active) | -96.1% (active)
FC(F)(F)Oc1cccc(-c2cnc3ccc(-c4ccncc4)nn23)c1 | 22.2% | 31.6% | 39.2% | 32.9% | -29.6% (active) | 18.9% | 17.4% | -2.61% (active) | 48.6% | 26.8% | 8.36% (active) | 14.7% | 41.6% | 23.5% | 18.7% | 15.5% | 22.6% | -0.898% (active) | 9.23% (active) | 20%
Cc1ccc(C)c(/C=C2\CN(C(=O)OC(C)(C)C)C/C(=C\c3cc(C)ccc3C)C2=O)c1 | 37.7% | 7.09% (active) | 67.7% | 92.1% | 91.1% | 53.6% | 55.9% | 94.9% | 59.4% | 20.1% | 19.4% | 9.93% (active) | 78.5% | 59.9% | 15.9% | 46.6% | 45% | 37.3% | 0.926% (active) | 41.3%
O=C1Nc2ccccc2/C1=C\c1c[nH]c2ccc(Br)cc12 | 89.7% | 74.2% | 89.8% | 67% | 25.4% | 62.2% | 109% | 83.1% | 80.1% | 84.5% | 48.7% | 86.7% | 56.1% | 88.6% | 85% | 70.8% | 35.4% | 80.1% | 50.6% | 72.7%
Cc1nn(-c2cc(NC3CCC(O)CC3)c3c(=O)[nH]c(CCC(F)(F)F)cc3c2)c2c1C(=O)CC(C)(C)C2 (stereo not given) | 27% | 18.5% | 60% | 42% | 39.1% | 72% | 48.5% | 58% | 62.7% | 32.3% | 31.1% | 13.9% | 56.8% | 63.1% | 56.5% | 55.4% | 51.7% | 45% | 30.2% | 53.8%
COc1ccc(/C=C(/c2ccccc2)[N+](=O)[O-])c(OC)c1 | 38.6% | 6.07% (active) | -27% (active) | 12.1% | -67.8% (active) | 14.3% | 9.19% (active) | -48.5% (active) | 10.4% | 5.14% (active) | -36.4% (active) | -19.2% (active) | 53.3% | -9.71% (active) | -59.8% (active) | -20.6% (active) | -25% (active) | -53.9% (active) | -83.5% (active) | -25.3% (active)
CCN1C(=O)N(CC)C2C1NN=c1s/c(=C\c3ccc[nH]3)c(=O)n12 (stereo not given) | -11.9% (active) | 10.2% | 34.5% | 30.6% | -26.6% (active) | 44.6% | 12.4% | -21.5% (active) | 46.7% | -5.38% (active) | 24.4% | -10.4% (active) | -23.6% (active) | 24.9% | 9.08% (active) | 19.6% | 30% | 25.7% | 43% | 46%
O=C(O)COc1ccc(Cl)c(Cl)c1 | 126% | 109% | 124% | 115% | 108% | 117% | 103% | 104% | 104% | 112% | 111% | 112% | 107% | 117% | 108% | 100% | 105% | 104% | 97.9% | 116%
Oc1c(CN2CCCC2)cc(CSCc2ccccc2)c2cccnc12 | 22.6% | 11% | -2.43% (active) | 26.4% | 31.3% | 11.9% | 5.5% (active) | -26.2% (active) | -16.7% (active) | -3.2% (active) | -39.3% (active) | 91% | 24.6% | 23.9% | -1.52% (active) | 20.8% | -26.3% (active) | -19.5% (active) | 2.24% (active) | 23.8%
CC1(C)CC2=C3C=C[C@@H]4[C@@]5(C)CCC(=O)C(C)(C)[C@@H]5CC[C@@]4(C)[C@]3(C)CC[C@@]2(C(=O)O)C[C@H]1O | 65% | 33.1% | 3.59% (active) | -8.81% (active) | 29.1% | 32.6% | 20.5% | 34.8% | 10.5% | 17.6% | 6.74% (active) | 14% | 19.2% | 32.1% | 22.6% | 40.4% | 14% | 20.6% | 7.33% (active) | 25%
